Screening data from PubChem BioAssay.
In the library only some 7.5% were active in any assay of this set; here they are far more common.
Rab9 promoter act – Rab9 promoter activation. Potency, µM (series often up to 9.22 µM), usual class: activators. 2.8% of 320,000 active. Huh7 Rab9 promoter-luciferase reporter, luminescence, 24 h; also: nearly all actives have a fitted effect of over 60% in size
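Cell-based reporter: Huh7 stable for Rab9 promoter-driven luciferase, plated in reduced-serum medium with 10% FBS at 1500 cells/well, compound-treated 24 h at 37 °C, luminescence read after 10 min reagent.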
NPC1 prom act – activators of NPC1 promoter. 2.4% of 320,000 active. AID 485313. Potency, µM (highest dose often 9.22 µM), usual class: activators. Huh7 NPC1 promoter luciferase reporter, 24 h; also: nearly all actives have a fitted effect of over 60% in size
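Huh7 reporter cells (NPC1 promoter driving luciferase) are dosed with compound for 24 h at 37 °C, 5% CO2; luciferase detection reagent is then added and luminescence measured after 10 min at ambient temperature.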
FLuc modulator – counter-screen for miR-21 project: firefly luciferase inhibitors or activators. P08659. purified FLuc, Km substrates, luminescence inhibition. Potency, µM (highest dose often 57.5 µM), actives largely listed as inhibitors. 6.9% of 360,000 active. AID 588342; also: nearly all actives have a fitted effect of over 55% in size
Target sequence (P08659 whole entry, looked up): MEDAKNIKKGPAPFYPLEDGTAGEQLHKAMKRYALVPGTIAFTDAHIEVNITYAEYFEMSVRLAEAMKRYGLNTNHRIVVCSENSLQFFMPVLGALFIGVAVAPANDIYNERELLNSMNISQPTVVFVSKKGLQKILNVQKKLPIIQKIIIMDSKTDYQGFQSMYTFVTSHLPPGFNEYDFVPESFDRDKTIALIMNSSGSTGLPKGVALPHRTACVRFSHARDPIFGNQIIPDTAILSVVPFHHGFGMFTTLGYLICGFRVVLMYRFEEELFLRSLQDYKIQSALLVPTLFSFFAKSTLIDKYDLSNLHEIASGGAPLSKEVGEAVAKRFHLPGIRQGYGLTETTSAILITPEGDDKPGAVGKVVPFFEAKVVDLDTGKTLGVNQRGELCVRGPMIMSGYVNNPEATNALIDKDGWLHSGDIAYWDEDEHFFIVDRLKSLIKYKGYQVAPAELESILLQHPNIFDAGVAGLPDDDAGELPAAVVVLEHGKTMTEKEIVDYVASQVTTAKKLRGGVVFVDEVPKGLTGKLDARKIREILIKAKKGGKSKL
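Purified P. pyralis luciferase, 10 nM final, with Km-level 10 uM D-luciferin and 10 uM ATP in 50 mM Tris acetate pH 7.5, 10 mM Mg acetate, 0.01% Tween-20, 0.05% BSA; 6-point qHTS titration about 60 µM downward; luminescence read.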
KinaseGlo FLuc – blocks Kinase-Glo luciferase, a counter-screen artifact | Q27757 | Kinase-Glo luciferase, ATP luminescence, 8 min | Potency, µM (highest dose often 38.3 µM), usual class: inhibitors | 0.28% of 200,000 active; also: nearly all actives have a fitted effect of over 60% in size
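Light output from Kinase-Glo luciferase with luciferin and 10 uM ATP in 50 mM imidazole pH 7.2, KCl, MgCl2, Tween 20, BSA; compound pin-delivered, 8-min ambient incubation, then luminescence read.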
SMN2 splice up – increases expression of the SMN2 splice variant; HEK293 SMN2-luciferase splicing reporter, luminescence, 30-36 h; Potency, µM (highest dose often 46.1 µM), most hits filed as activators; 2.8% of 210,000 active; also: nearly all actives have a fitted effect of over 55% in size
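HEK293 cells carry an SMN2 minigene-luciferase reporter in which exon 7 inclusion puts luciferase in frame. Cells were seeded at 2000 cells/well, attached for 10-12 hours, then exposed to compounds for 30-36 hours at 37C before ONE-Glo luminescence.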
ELG1 genotox – induces genotoxicity in HEK293T cells with luciferase-tagged ELG1; Potency, µM (top dose mostly 46 µM), hits mostly activators; AID 504466; HEK293T ELG1-luciferase reporter, luminescence, 16 h; 1.3% of 330,000 active; also: nearly all actives have a fitted effect of over 60% in size
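Luminescence read-out: rising ELG1-luciferase signal, reflecting elevated ELG1 protein under genetic stress, flags genotoxic compounds. Cells were treated for 16 hr at 37 °C before ONE-Glo detection.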
Numbers stand for hits; – = inactive; ? = inconclusive; · = not tested or not shown; ! = not confirmed by another sample; [ ] = remark or other dose. Calls follow the shape of the dose curve; as a rule, active = well fitted curve in the direction sought with a large enough effect; inconclusive = small, poorly fitted or top-dose-only effect, or another doubt; inactive = no such curve, though single readings can be large; an effect the other way counts as inactive or inconclusive.

SMILES | Rab9 promoter act | NPC1 prom act | FLuc modulator | KinaseGlo FLuc | SMN2 splice up | ELG1 genotox
COc1ccc(S(=O)(=O)N2CCOCC2)cc1NC(=O)CSc1nnc(N)s1 | – | – | – | · | · | –
CC(=O)N(C[C@@H](C)C(=O)O)c1c(I)cc(I)c(N)c1I | · | · | · | – | – | ·
CCC(=O)Nc1cccc(C(=O)OCC(=O)c2ccccc2Cl)c1 | ? | 3.2µM | 7.6µM | – | – | ?
Cc1nc(SCC(=O)N(C)C2CCS(=O)(=O)C2)c2ccccc2n1 (stereo unspecified) | · | · | · | · | · | –
O=C(CCCN1C(=O)S/C(=C/C=C/c2ccccc2)C1=O)Nc1ccc(C(=O)O)cc1 | – | – | – | · | · | –
N#Cc1nc(-c2ccccc2F)oc1NCCc1ccccc1 | – | – | 26.9µM | – | – | –
O=S(=O)(c1cccc(-c2nc3ccccc3s2)c1)N1CCCC1 | – | – | –[2.3 µM] | – | – | –
CN1CCN(c2ccc(-c3cccc(NC(=O)COc4ccc(Cl)cc4Cl)c3)nn2)CC1 | ? | ? | 0.48µM | · | · | 0.65µM
Cc1cccnc1Nc1nc(-c2ccccn2)cs1 | – | ? | ? | – | · | 5.8µM
O=C(Nc1ccc(N2CCCCC2)cc1)c1ccc2ccccc2n1 | 2.8µM | ? | 4.8µM | – | – | ?
CCOc1ccc(NC(=O)CC2C(=O)N(c3ccc(C)cc3)C(=O)N2Cc2ccc(OC)cc2)cc1 (stereo unspecified) | · | · | – | · | – | ·
O=c1cc(CSc2nnc(Nc3ccccc3)s2)nc2sccn12 | – | – | – | – | ? | –
CCOc1cc(C(=O)NCCc2csc3nc(-c4ccccc4F)nn23)cc(OCC)c1OCC | · | · | – | · | · | ·
O=C(Nc1ncc2c(n1)-c1ccccc1CC2)c1ccc(F)cc1 | – | – | ? | – | – | –
CCOc1ccccc1C(=O)N1CCC(c2nc3ccccc3o2)CC1 | · | · | – | · | · | ·
c1cc(CSc2nnc(-c3ccc4c(c3)OCO4)o2)ccn1 | 2.5µM | 2.5µM | ? | – | – | –
COc1ccc(-c2nc3c4ccccc4[nH]c(=O)n3n2)cc1 | · | · | 8.5µM | – | – | ·
Cc1ccc(-c2nn(C)c(=O)c3ccccc23)cc1S(=O)(=O)N1CCCC1 | – | – | – | – | – | 16.4µM
O=C(Nc1cc2c3c(c1)CC(=O)N3CCC2)c1c(F)cccc1F | – | – | – | · | · | ?
COc1cccc2cc(-c3nc(-c4cccs4)cs3)c(=O)oc12 | 3.5µM | 3.5µM | 5.4µM | – | 14µM | ?
COc1cc(C(=O)Nc2ccc3c(c2)OCCO3)ccc1OC(F)F | 2.8µM | 3.2µM | 6µM | – | 14µM | ?
CN(Cc1ccccc1)C(=O)CN1CCN(S(=O)(=O)c2ccc(Cl)c(Cl)c2)CC1 | – | – | – | · | · | –
O=C(NCc1ccccc1Cl)c1ccc(NC(=O)N2CCCCc3ccccc32)cc1 | · | · | – | · | · | ·
CCCc1ccc2oc(C(=O)N(C)Cc3nccs3)c(C)c2c1 | ? | ? | 15µM | · | · | 23µM
CC(C)(C)n1cnc2cc(NCc3ccccc3Cl)ccc21 | · | · | 13µM | · | – | ·
SMILES | Rab9 promoter act | NPC1 prom act | FLuc modulator | KinaseGlo FLuc | SMN2 splice up | ELG1 genotox
NC(=O)Cc1ccc(Nc2nnc(-c3ccccc3)c3ccccc23)cc1 | – | – | 21µM | – | – | –
NS(=O)(=O)c1ccc(CCNC(=O)c2ccc3c(c2)OCO3)cc1 | – | – | – | · | · | –
CC(=O)c1sc(NC(=O)c2cccc(C)c2)nc1C | 2µM | 3.2µM | 6.7µM | – | 14µM | 5.2µM
CCOc1ccc(NC(=O)Cn2nnc(C(=O)NCCc3ccccc3)c2N)cc1 | · | · | – | · | – | ·
O=C(Nc1ccccc1)/C(=C/c1ccc(O)cc1)NC(=O)c1ccco1 | – | – | – | · | · | –
COc1ccc(NC(=O)c2ccc(NC(=O)c3ccco3)cc2)c(OC)c1 | – | – | – | · | · | –
CCCCn1c(N)c(N(CC(C)C)C(=O)c2ccc(-c3ccc([N+](=O)[O-])cc3)o2)c(=O)[nH]c1=O | – | – | – | · | · | –
CC1CCN(c2nc3ccc(C(=O)NC(C)C)cc3s2)CC1 | · | · | 1.7µM | · | 0.79µM | ·
O=C(COC(=O)CNC(=O)C1CCCCC1)NCc1ccc(Cl)cc1 | · | · | · | · | · | –
Nc1nc(-c2ccccn2)nc(N)c1Cc1ccccc1F | ? | ? | 15.1µM | – | – | –
COCCCNC(=O)c1ccc2nc(Cc3ccc(OC)cc3)oc2c1 | 2.2µM | 4µM | 17µM! | · | · | 21µM
O=C(/C=C/c1ccccc1)Nc1scc(-c2ccccc2)c1C(=O)O | 1.58µM | 2.51µM | 3.01µM | – | 11.2µM | –
O=C(CSc1nc(-c2cccc(F)c2)[nH]c1-c1ccccc1)Nc1ccc2c(c1)OCCO2 | · | · | ? | · | – | ·
CCCCc1ccc(-c2nc(-c3ccncc3)no2)cc1 | 0.355µM | 0.447µM | 1.9µM | – | 12.6µM | 23.1µM
COc1ccc(OC)c(C2CC(=O)Nc3cc(OC)c(OC)c(OC)c32)c1 (stereo unspecified) | – | – | – | – | ? | 18µM
CC(C)c1c(C(=O)N/N=C/c2cccs2)nnn1-c1nonc1N | – | – | 17µM | · | · | –
COc1ccc2c(=O)c3ccccc3oc2c1 | ? | 3.5µM | 12µM | · | · | ?
O=C(NC1CC1)C1CCCN1S(=O)(=O)c1ccc2ccccc2c1 (stereo unspecified) | – | – | – | – | 11µM | –
